Compound activity from PubChem.
A selection: hits, their analogues and other compounds. The true share with any hit is near 7%.
rCAG binder – r(CAG) repeat RNA binding; TO-PRO-1 dye displacement fluorescence; 370,000 compounds, 1.3% hits; AID 651821; inhibition, % at 3 µM;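 active = inhibition above the plate cutoff, the mean of all test compounds on that plate plus 3 SD, cut at about 35% in these data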;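 also: 0% = DMSO alone and 100% = 100 µM mitoxantrone as full dye displacement; higher means more dye released from RNA so lower well fluorescence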
KLK7 zymogen act – activates the human kallikrein-7 zymogen | 370,000 compounds, 0.9% hits | activation, % at 7 µM | P49862 | purified proKLK7, EDANS-DABCYL substrate fluorescence; 100% is mature enzyme control, 0% vehicle;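 active = activation above the mean of all tested compounds plus 3 SD, computed per campaign excluding outliers beyond control limits, cut at about 13% in these data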
ADAM17 inh – ADAM17 inhibition, QFRET primary screen | P78536 | recombinant ADAM17, EDANS/DABCYL FRET peptide cleavage | inhibition, % at 6.95 µM | 370,000 compounds, 0.83% hits | AID 720648;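 active = inhibition above the mean of compounds lying between control limits plus 3 SD, set per campaign, cut at about 8.5% in these data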;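 also: 0% = DMSO-only wells as the low control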
AHR activator – human AHR activation; AHR-responsive luciferase reporter cells, luminescence; 320,000 compounds, 2.5% hits; P35869; activation, % at 5 µM; AID 2796; in the data active = activation above about 47%;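 also: 0% = vehicle wells and 100% = reference agonist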
Target sequence (P35869 whole entry, looked up): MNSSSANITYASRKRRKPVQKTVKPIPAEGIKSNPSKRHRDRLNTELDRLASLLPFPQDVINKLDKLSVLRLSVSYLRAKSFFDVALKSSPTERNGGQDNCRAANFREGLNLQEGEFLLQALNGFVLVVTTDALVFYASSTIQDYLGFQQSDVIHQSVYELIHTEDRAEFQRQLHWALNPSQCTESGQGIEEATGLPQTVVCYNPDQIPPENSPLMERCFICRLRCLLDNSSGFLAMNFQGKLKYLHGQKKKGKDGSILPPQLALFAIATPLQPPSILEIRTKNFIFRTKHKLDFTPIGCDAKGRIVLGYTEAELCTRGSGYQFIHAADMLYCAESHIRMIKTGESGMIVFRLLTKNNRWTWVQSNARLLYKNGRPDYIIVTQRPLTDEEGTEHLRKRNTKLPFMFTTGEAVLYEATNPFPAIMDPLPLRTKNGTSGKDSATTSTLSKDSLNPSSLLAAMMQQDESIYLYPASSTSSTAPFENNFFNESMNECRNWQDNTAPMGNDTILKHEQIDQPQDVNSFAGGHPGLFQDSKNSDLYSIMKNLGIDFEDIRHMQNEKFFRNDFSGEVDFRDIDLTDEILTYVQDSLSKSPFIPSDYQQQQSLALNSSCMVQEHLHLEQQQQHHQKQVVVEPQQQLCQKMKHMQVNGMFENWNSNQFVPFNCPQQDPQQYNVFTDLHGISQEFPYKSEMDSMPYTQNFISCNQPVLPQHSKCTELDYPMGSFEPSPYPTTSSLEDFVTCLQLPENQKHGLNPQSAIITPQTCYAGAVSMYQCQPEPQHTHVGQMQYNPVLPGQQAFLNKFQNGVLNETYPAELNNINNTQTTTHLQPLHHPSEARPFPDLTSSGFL
ADAM10 inh – ADAM10 inhibition, QFRET primary screen | recombinant ADAM10, EDANS/DABCYL FRET peptide cleavage, 3 h | inhibition, % at 7 µM | 370,000 compounds, 0.62% hits | AID 720582;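 active = inhibition above a per-campaign cutoff equal to the mean of compounds falling between control-based bounds plus 3 SD, cut at about 20% in these data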;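 also: 0% = DMSO wells while the 100% control is not disclosed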
GRIN3A LBD mod – modulators (binders) of human NR3A ligand-binding domain | NR3A LBD differential scanning fluorimetry, Tm shift; 0% = protein alone, 100% = glycine-bound protein | AID 1259313 | Tm shift relative to glycine control, % at 25 µM | 340,000 compounds, 2.5% hits;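 active = melting temperature shift of at least 10% of the positive control shift, at one fixed dose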
proKLK7 act conf – proKLK7 activation, confirmation; shares compounds with KLK7 zymogen act; purified proKLK7, EDANS-DABCYL substrate fluorescence; scaled: vehicle 0, mature enzyme 100; activation, % at 7 µM; 3,200 compounds, 68% hits; AID 686949;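 active = activation, as change over the incubation, above the mean of all tested compounds plus 3 SD, cut at about 13% in these data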
EDANS-DABCYL int – optically interferes with EDANS-DABCYL signal, flagging KLK7 hits. activation, % at 7 µM. 3,200 compounds, 80% hits. shares compounds with KLK7 zymogen act. AID 686952. EDANS-DABCYL substrate fluorescence interference, no enzyme, 4 h; solvent 0%, active enzyme control 100%;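 active = activation above the all-compound mean plus 3 SD, ignoring values outside control-based bounds, cut at about 4.8% in these data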;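 also: value is the 4 h activation minus the activation read at time zero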
EDANS interf – EDANS fluorescence interference in dose response, no enzyme | shares compounds with KLK7 zymogen act | EDANS-DABCYL peptide fluorescence interference | EC50, µM | 250 compounds, 20% hits | AID 720493;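 active = compounds that raise the fluorescence signal in this interference counterscreen, with EC50 at or below 10 µM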;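 also: intact quenched peptide substrate alone read at 355 nm excitation and 520 nm emission; signal is fluorescence gain from T0 to T4 after four hours at room temperature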
* hit, by the source's call.

What do the screens show for `CN(C)c1ccc(-c2nnc(-c3cccs3)o2)cc1`?
rCAG binder: -3; KLK7 zymogen act: 5; ADAM17 inh: -22; AHR activator: -1; ADAM10 inh: -57; GRIN3A LBD mod: 0

Results for Cc1cc(N2CCN(C)CC2)nc2ccc(NC(=O)c3ccc4c(c3)OCO4)cc12 ?
rCAG binder: -3; KLK7 zymogen act: 19*; ADAM17 inh: -1; AHR activator: 3; ADAM10 inh: -7; GRIN3A LBD mod: -2; proKLK7 act conf: 7; EDANS-DABCYL int: 6.9*

How did CNc1cncc(-c2ccc(S(C)(=O)=O)cc2)n1 do in these assays?
rCAG binder: 1; KLK7 zymogen act: 85*; ADAM17 inh: inactive; ADAM10 inh: inactive; proKLK7 act conf: 66*; EDANS-DABCYL int: 65*

How did COc1ccc(Cn2cc(COC(=O)NCCc3c[nH]c4ccccc34)nn2)cc1 do in these assays?
rCAG binder: 6; KLK7 zymogen act: 0; ADAM17 inh: 2; ADAM10 inh: 6

How did CCOC(=O)c1cc2c(=O)n3ccccc3nc2n(CCCOC)c1=NC(=O)C(C)(C)C do in these assays?
rCAG binder: -1; KLK7 zymogen act: 22*; ADAM17 inh: inactive; AHR activator: -4; ADAM10 inh: inactive; GRIN3A LBD mod: 0; proKLK7 act conf: 15*; EDANS-DABCYL int: 15*

Results for Cc1ccccc1OCC(=O)N1CCCc2ccccc21 ?
rCAG binder: -5; KLK7 zymogen act: 0; ADAM17 inh: -3; AHR activator: -4; ADAM10 inh: 6; GRIN3A LBD mod: -6

What do the screens show for `CCN1C(=O)C(=O)N(CC(=O)NC(C)CCc2ccccc2)C1=O` (stereo not given)?
rCAG binder: -1; KLK7 zymogen act: 0; ADAM17 inh: 0; AHR activator: -1; ADAM10 inh: -3; GRIN3A LBD mod: 1

Results for O=C(Cc1c[nH]c2ccccc12)Nc1nccs1 ?
rCAG binder: 0; KLK7 zymogen act: 0; ADAM17 inh: -1; AHR activator: 39; ADAM10 inh: 2; GRIN3A LBD mod: 3

What do the screens show for `COc1cc(/C=C/C(=O)c2ccc(O)cc2)ccc1OCC#N`?
rCAG binder: 9; KLK7 zymogen act: 16*; ADAM17 inh: 4; AHR activator: 3; ADAM10 inh: -18; GRIN3A LBD mod: -10; proKLK7 act conf: 3; EDANS-DABCYL int: 4.2*

What do the screens show for `N#C/C(C(=O)N1CCCCC1)=C1\Nc2ccccc2S1`?
rCAG binder: 2; KLK7 zymogen act: 0; ADAM17 inh: -2; AHR activator: -5; ADAM10 inh: 5; GRIN3A LBD mod: -27

How did O=C(CN1C(=O)C2(OCCCO2)c2ccccc21)NCc1ccc2ccccc2c1 do in these assays?
rCAG binder: 4; KLK7 zymogen act: 1; ADAM17 inh: 1; ADAM10 inh: 2

Results for C[C@H](CO)N1C[C@H](C)[C@@H](CN(C)C(=O)NC2CCCCC2)OCc2cn(nn2)CCCC1=O ?
rCAG binder: -1; KLK7 zymogen act: 0; ADAM17 inh: -4; ADAM10 inh: -17

What do the screens show for `CCOC(=O)N1CCN(S(=O)(=O)c2ccc(C(=O)Nc3sc4c(c3C#N)CC(C)(C)NC4(C)C)cc2)CC1`?
rCAG binder: 7; KLK7 zymogen act: 109*; ADAM17 inh: 1; AHR activator: 0; ADAM10 inh: -5; GRIN3A LBD mod: -4; proKLK7 act conf: 53*; EDANS-DABCYL int: 51*

Results for COc1ccc(C(=O)/C=C/c2ccc(O)cc2)cc1 ?
rCAG binder: 3; KLK7 zymogen act: 18*; ADAM17 inh: -20; AHR activator: 0; ADAM10 inh: -105; GRIN3A LBD mod: 7; proKLK7 act conf: 4; EDANS-DABCYL int: 5.5*

Results for CNc1cncc(-c2ccc(OC)cc2)n1 ?
rCAG binder: 0; KLK7 zymogen act: 25*; ADAM17 inh: inactive; ADAM10 inh: inactive; proKLK7 act conf: 49*; EDANS-DABCYL int: 41*; EDANS interf: >70

Results for CC1C(=O)OC2C1CCC1(C)C3(C)C(=O)C=CC213 (stereo not given) ?
rCAG binder: -1; KLK7 zymogen act: 0; ADAM17 inh: -3; ADAM10 inh: -11

What do the screens show for `Nc1ccc(-c2nc3cc(N)ccc3n2CCO)cc1`?
rCAG binder: 1; KLK7 zymogen act: 68*; ADAM17 inh: -394; AHR activator: 5; ADAM10 inh: inactive; GRIN3A LBD mod: -1; proKLK7 act conf: 66*; EDANS-DABCYL int: 69*

What do the screens show for `CC(/C=C1\SC(=S)N(CCCC(=O)Nc2ccc(C(=O)O)c(O)c2)C1=O)=C\c1ccccc1`?
AHR activator: 0; GRIN3A LBD mod: -7

What do the screens show for `C=CCN(CC#CC(=C)C)CC1CC1`?
rCAG binder: 0; KLK7 zymogen act: 0; ADAM17 inh: -3; ADAM10 inh: -8

What do the screens show for `C[C@@H]1CN([C@H](C)CO)C(=O)Cc2cc(NC(=O)CCC(F)(F)F)ccc2O[C@@H]1CN(C)C(=O)Nc1ccccc1`?
rCAG binder: -6; KLK7 zymogen act: 0; ADAM17 inh: 1; AHR activator: -1; ADAM10 inh: 8; GRIN3A LBD mod: 0

Results for O=C(Nc1ccc2c(c1)OCO2)C(c1ccc(Cl)cc1)N1CCC2(CC1)OCCO2 (stereo not given) ?
rCAG binder: 0; KLK7 zymogen act: 18*; ADAM17 inh: 1; AHR activator: 11; ADAM10 inh: 3; GRIN3A LBD mod: 0; proKLK7 act conf: 0; EDANS-DABCYL int: -1

What do the screens show for `N=c1c(C(=O)NCC2CCCO2)cc2c(=O)n3ccccc3nc2n1Cc1ccccc1` (stereo not given)?
rCAG binder: 1; KLK7 zymogen act: 118*; ADAM17 inh: inactive; AHR activator: 2; ADAM10 inh: inactive; GRIN3A LBD mod: -4; proKLK7 act conf: 24*; EDANS-DABCYL int: 23*

What do the screens show for `Cc1cc(N(C)Cc2ccccc2)nc2cc(O)ccc12`?
rCAG binder: 3; KLK7 zymogen act: 35*; ADAM17 inh: inactive; AHR activator: 4; ADAM10 inh: inactive; GRIN3A LBD mod: -2; proKLK7 act conf: 64*; EDANS-DABCYL int: 74*

How did CCCCN(C)C(=O)c1sc(=O)n(Cc2c(C)cccc2C)c1C do in these assays?
rCAG binder: -5; KLK7 zymogen act: 0; ADAM17 inh: -3; ADAM10 inh: 0
